Shown are actives, neighbours in structure and some others; about 8% of the full set was active somewhere.
RORg inh: ROR gamma (mouse) transcription inhibition. Potency, µM (titrated, usually from 53.6 µM), for inactives: at the highest dose activity change, negative = inhibition, hits mostly inhibitors. Drosophila S2 Gal4-RORgamma UAS-luciferase reporter, 20 h. P51450. 5.4% of 310,000 active. AID 2551; also: potency is read from the fitted curve at half-maximal effect; nearly all actives have a fitted effect of over 60% in size
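Drosophila Schneider cells stably carrying a metallothionein-driven Gal4 DBD–ROR gamma fusion and a UAS-Photinus luciferase reporter were exposed to compound for 1 hr, then induced with copper sulfate (700 uM final) for 20 hr at ambient temperature before luminescence reading.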
ELG1 DNA repair: ELG1-dependent DNA repair inhibition; HEK293T ELG1-luciferase reporter, luminescence, 16 h; DNA damage induced by 5-fluorouridine; Potency, µM (highest dose often 46.1 µM), inactives show at the highest dose activity change, negative = inhibition, usual class: inhibitors; 2.3% of 330,000 active; AID 504467; also: potency is read from the fitted curve at half-maximal effect; nearly all actives have a fitted effect of over 55% in size
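Quantitative HTS, concentration-response format. 2,000 cells/well co-treated with 5-fluorouridine and compound, 16 hr in 5% CO2 at 37 °C; ONE-Glo luminescence read after 30 min.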
VP16 counter: inhibits Gal4-VP16 luciferase reporter, ROR gamma counter-screen. Potency, µM (highest dose often 53.6 µM), for inactives: top-dose activity, negative = inhibition, hits mostly inhibitors. 3.5% of 310,000 active. Drosophila S2 Gal4-VP16 UAS-luciferase, luminescence, 20 h;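 also: Gal4-VP16 expression switched on by copper sulfate through the metallothionein promoter; potency is read from the fitted curve at half-maximal effect; nearly all actives have a fitted effect of over 50% in size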
TSHR antagonist: antagonists of human thyroid stimulating hormone receptor | AID 504810 | TSHR-expressing cells, TSH-stimulated cAMP HTRF, 2 h; stronger effect = lower value | 0.2% of 330,000 active | activity change, negative = inhibition, % at 11.5 µM | P16473;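 active = activity change below a set negative limit, meaning inhibition stronger than a set level, cut at about -70% in these data; inconclusive = activity change between two set negative limits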
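TSHR-expressing cells were treated with compounds, then stimulated with TSH at EC80 (4nM final) for 2 hours at 37 deg C. Cellular cAMP was measured by HTRF competition between lysate cAMP and cAMP-d2 for a cryptate-labelled anti-cAMP antibody.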
FBPA coupling cs: counter-screen for Giardia aldolase inhibitors: coupling enzyme system | coupling enzyme system counterscreen, AmpLite Red fluorescence | activity change, negative = inhibition, % at 58.2 µM, hits read low | 0.67% of 290,000 active; in the data active = activity change below about -30%
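First, compound is pin-transferred into glyceraldehyde-3-phosphate coupling-enzyme reagent at 57.5 uM final and held 10 min at RT. Next, substrate, coupling system and AmpLite Red are added. After 20 min RT, fluorescence (525/598 nm) is read.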
ELG1 Luc conf: inhibits ELG1-dependent DNA repair in HEK293T cells, confirmed; shares compounds with ELG1 DNA repair; HEK293T ELG1-luciferase levels, luminescence; cells co-treated with 5-fluorouridine; Potency, µM (series often up to 46.1 µM), inactives show at the highest dose activity change, negative = inhibition, usual class: inhibitors; 68% of 670 active; also: potency is read from the fitted curve at half-maximal effect; nearly all actives have a fitted effect of over 55% in size
ELG1 MMS Luc: confirmation of human ELG1 repair inhibitors, MMS stimulated; Potency, µM (highest dose often 46.1 µM), without a hit: at the top dose activity change, negative = inhibition, usual class: inhibitors; 53% of 670 active; shares compounds with ELG1 DNA repair; HEK293T luciferase-tagged ELG1 level, MMS stimulated; also: potency is read from the fitted curve at half-maximal effect; nearly all actives have a fitted effect of over 60% in size
ELG1 5-FU: confirmation of ELG1 repair inhibitors: viability with 5FU. shares compounds with ELG1 DNA repair. 670 tested, under 10 active. Potency, µM (series often up to 46.1 µM), for inactives: at the highest dose activity change, negative = viability loss, actives largely listed as cytotoxic. cell viability with 5-FU, ELG1-dependent repair. AID 624250;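 also: ELG1-luc HEK293T cells cotreated with 5-fluorouridine at 10 µM final; potency is read from the fitted curve at half-maximal effect; viability measured 16 h after compound addition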
ELG1 MMS viab: confirmation of ELG1 repair inhibitors: viability with MMS; shares compounds with ELG1 DNA repair; Cell viability with MMS, ELG1-dependent DNA repair; Potency, µM (series often up to 46.1 µM), without a hit: at the highest dose activity change, negative = viability loss, actives largely listed as cytotoxic; 33% of 670 active;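 also: ELG1-luc HEK293T cells co-treated with 10 µM MMS; potency is read from the fitted curve at half-maximal effect; viability read 16 h after compound addition; nearly all actives have a fitted effect of over 60% in size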
Cell viab unstim: affects unstimulated cell viability, ELG1 hit counter-screen. Potency, µM (series often up to 45.9 µM), for inactives: top-dose activity change, negative = loss of viability, usual class: cytotoxic. shares compounds with ELG1 DNA repair. cell viability counter-screen, unstimulated, luminescence. 8% of 900 active. AID 624252;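 also: potency is read from the fitted curve at half-maximal effect; compound exposure lasted 16 hours before reading; nearly all actives have a fitted effect of over 55% in size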
* hit, by the source's call; ? = inconclusive; . = no result given; [ ] = another dose, or the depositor's remark. Unless noted, calls follow the shape of the dose curve; as a rule, active = well fitted curve in the direction sought with a large enough effect; inconclusive = small, poorly fitted or top-dose-only effect, or another doubt; inactive = no such curve, though single readings can be large; an effect the other way counts as inactive or inconclusive. % is scaled to controls: 0 for no effect and ±100 for the full control effect.

SMILES	RORg inh	ELG1 DNA repair	VP16 counter	TSHR antagonist	FBPA coupling cs	ELG1 Luc conf	ELG1 MMS Luc	ELG1 5-FU	ELG1 MMS viab	Cell viab unstim
CCN(CC)S(=O)(=O)c1cccc(-n2c(O)c(C=Nc3ccccc3C(=O)O)c3ccccc3c2=O)c1	20%	5.8µM*	0%	-25	3	0.35µM*	0.35µM*	-27%	0.4µM*	0.44µM*
N#Cc1ccc(OCC(O)CN2CCC(C(O)(c3ccccc3)c3ccccc3)CC2)cc1 (stereo unspecified)	-3%	-1%	-5%	6	2	.	.	.	.	.
CN(C)c1cccc(C(=O)NNC(=O)CN2C(=O)C3CC=CCC3C2=O)c1 (stereo unspecified)	.	?	.	-3	.	.	.	.	.	-14%
Cc1cc(C(=O)NNc2ccc(F)cc2F)no1	11%	4.1µM*	0%	-1	0	20%	28%	-9%	-5%	-11%
COc1ccc(Oc2ncc3nc(C)c(=O)n(Cc4ccc(F)cc4)c3n2)cc1	?	.	3%	.	-2	.	.	.	.	.
Cc1cc(C(=O)COc2ccccc2C(N)=O)c(C)n1CC1CCCO1 (stereo unspecified)	-34%	?	10µM*	-28	3	?	1µM*	-2%	1.3µM*	?
COc1cc(-c2noc(C)c2/C=C/c2cccc([N+](=O)[O-])c2)cc(OC)c1OC	?	2.6µM*	-9%	-2	-1	2µM*	7.1µM*	?	?	?
S=C(NCc1ccccc1)NCc1cccc(CNC(=S)NCc2ccccc2)c1	-9%[10 µM]	-4%	-1%	-2	0	.	.	.	.	.
CCN(CC)C(=O)CSc1nc2ccc(NC(=O)CSc3nnc(N)s3)cc2s1	5%	1%	3%	-17	-2	.	.	.	.	.
CCN(CC)S(=O)(=O)c1cccc(C(=O)OCC(=O)NCc2ccccc2OC)c1	.	3%	.	-3	.	.	.	.	.	.
COc1ccc(C(=O)NCC(=O)OCC(=O)NC2CCCCCC2)cc1OC	.	2%	.	.	.	.	.	.	.	.
O=C(/C=C/c1ccccc1)NC(=O)c1ccccc1O	-17%	?	?	6	4	.	.	.	.	.
O=C(O)c1ccc(-n2nc(C(F)(F)F)cc2-c2cccs2)cc1	-6%	-2%	-10%	15	18	.	.	.	.	.
COc1cc(C(=O)Nc2ccccc2C(=O)Nc2ccccn2)cc(OC)c1OC	-2%	2µM*	-3%	49	1	3.5µM*	13µM*	?	?	?
CC(C)n1cnc2c(NCc3ccccc3)cc(N[C@H](C)CO)cc21	.	4.1µM*	.	10	.	7.9µM*	0.44µM*	16µM*	0.71µM*	8.9µM*
COc1cc(/C=N/Nc2nc(=O)[nH]nc2C)cc(OC)c1O	-32%	6%	-14%[10 µM]	-8	4	.	.	.	.	.
Cc1cc(C(=O)CCl)c(C)n1CCc1ccccc1	17%	9%	-12%	?	2	.	.	.	.	.

High-throughput results from PubChem BioAssay.
